Experimental data: article PMC5540273 (PLoS ONE, 2017)

Columns and labels:
Conditions in all cases: concentration: 1 μM, replicates: in singlicate; n = 1
MINK = system: T1, MINK
T1 construct: gene MINK1

MKK7 = system: MKK7
MKNK1 = system: MKNK1
MKNK2 = system: MKNK2
MLCK = system: T2, MLCK
T2 construct: gene MYLK3

MLK1 = system: T3, MLK1
T3 construct: gene MAP3K9

MLK2 = system: MLK2
MLK3 = system: MLK3
MRCKA = system: MRCKA
MRCKB = system: T4, MRCKB
T4 construct: gene CDC42BPB
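Also: KINOMEscan kinase panel screen.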

Compound | %Inh (MINK) | %Inh (MKK7) | %Inh (MKNK1) | %Inh (MKNK2) | %Inh (MLCK) | %Inh (MLK1) | %Inh (MLK2) | %Inh (MLK3) | %Inh (MRCKA) | %Inh (MRCKB)
CC(C)c1ccc(O)cc1Nc1ccnc2ccc(C(F)(F)F)cc12 [GW482059] | 0% | 0% | 2% | 10% | 0% | 0% | 5% | 13% | 0% | 0%
COc1cccc(NC(=O)Nc2ccc(C)c(-c3ccc(C(=O)Nc4ccncc4)cc3)c2)c1 [GSK1398474] | 6% | 14% | 4% | 24% | 6% | 10% | 14% | 31% | 13% | 3%
COc1ccc(CSc2nnc(-c3ccc4nccn4c3)o2)cc1C(F)(F)F | 12% | 0% | 0% | 0% | 2% | 0% | 4% | 3% | 3% | 20%
CCn1c(-c2c(N)noc2C)nc2cnccc21 [SB-737856] | 0% | 0% | 0% | 12% | 0% | 0% | 0% | 1% | 8% | 1%
O=C(Nc1n[nH]c2nc(-c3cccs3)c(Br)cc12)C1CC1 [SB-735297] | 28% | 0% | 46% | 39% | 90% | 0% | 0% | 0% | 16% | 0%
CNc1cc(-c2ccc3c(N)n[nH]c3c2)nc(N)n1 [GSK2224810] | 29% | 0% | 4% | 31% | 73% | 7% | 0% | 2% | 6% | 8%
COc1ccc(CSc2nnc(-c3ccc4c(c3)CCO4)o2)cc1 | 0% | 0% | 0% | 0% | 0% | 0% | 15% | 0% | 0% | 0%
CS(=O)(=O)Cc1ccc(Nc2nccc(-c3c(-c4cccc(NC(=O)C5CCCCC5)c4)nn4ncccc34)n2)cc1 [GSK350559] | 0% | 21% | 25% | 13% | 3% | 2% | 7% | 13% | 0% | 0%
Cc1ccccc1Cn1ccn2c(=O)cc(N3CCOCC3)nc12 [GSK2269905] | 0% | 0% | 0% | 10% | 0% | 0% | 17% | 3% | 0% | 0%
CCc1ccc(-c2ccc3c(c2)-c2n[nH]cc2S(=O)(=O)N3C)cc1 | 2% | 0% | 0% | 0% | 16% | 13% | 16% | 0% | 0% | 6%
COc1cccc(C2=C(Nc3cc(Cl)c(O)c(Cl)c3)C(=O)NC2=O)c1 [SB-390767] | 0% | 26% | 6% | 26% | 0% | 0% | 4% | 0% | 0% | 3%
COc1ccc(Nc2nccc(-c3ccc(NC(=O)c4cc5cc(F)ccc5[nH]4)cc3)n2)cc1 [GSK1229496] | 4% | 0% | 14% | 0% | 0% | 0% | 0% | 0% | 17% | 0%
Cc1ccc(NC(=O)Nc2ccccc2)cc1-c1ccc(C(=O)Nc2ccncc2)cc1 [GSK1398471] | 3% | 23% | 3% | 0% | 0% | 0% | 0% | 4% | 5% | 24%
CSc1ccc(-c2nc3n(c2-c2ccncc2)CCC3)cc1 [SKF-105561] | 15% | 1% | 0% | 20% | 0% | 0% | 0% | 0% | 0% | 0%
COc1ccc(Nc2nccc(N3CCC(NC(=O)C(C)c4ccc(Cl)cc4)C3)n2)cc1 (stereo not shown) [GSK1379735] | 1% | 10% | 12% | 2% | 14% | 0% | 43% | 21% | 15% | 2%
CNCc1ccc2nc(NC(=O)c3ccc(C(C)(C)C)cc3)cn2c1 | 53% | 8% | 17% | 10% | 14% | 8% | 0% | 6% | 6% | 14%
Cc1c(Cn2c(C)c(C)n3c(=O)cc(N4CCOCC4)nc23)cccc1C(F)(F)F [GSK2328680] | 0% | 0% | 0% | 0% | 0% | 0% | 0% | 8% | 0% | 6%

Compound | %Inh (MINK) | %Inh (MKK7) | %Inh (MKNK1) | %Inh (MKNK2) | %Inh (MLCK) | %Inh (MLK1) | %Inh (MLK2) | %Inh (MLK3) | %Inh (MRCKA) | %Inh (MRCKB)
Cc1ccc(NC(=O)Nc2ccc(Cl)cc2)cc1-c1ccc(C(=O)Nc2ccncc2)cc1 [GSK1398472] | 11% | 21% | 10% | 7% | 0% | 0% | 0% | 15% | 16% | 0%
c1ccc(-c2ccnc3[nH]ccc23)cc1 [SB-693578] | 19% | 0% | 0% | 25% | 0% | 0% | 0% | 0% | 15% | 0%
Nc1ncnc2occ(-c3ccc4c(c3)CCN4C(=O)Cc3cc(F)ccc3F)c12 [GSK2645446] | 0% | 0% | 0% | 0% | 0% | 0% | 10% | 6% | 22% | 0%
CC[C@@H]1CO[C@H](C(=O)Nc2ccccc2)CN1c1cc(-c2ccc3c(N)n[nH]c3c2)nc(NC)n1 [GSK2376236] | 0% | 0% | 6% | 0% | 0% | 0% | 0% | 14% | 14% | 0%
Cn1cnc2c(N)ncnc21 [SKF-97623] | 0% | 0% | 38% | 0% | 0% | 0% | 0% | 0% | 12% | 0%
CNc1nc(-c2ccc3c(N)n[nH]c3c2)cc(N2C[C@@H](C(=O)Nc3ccccc3)CC[C@H]2C)n1 [GSK2298859] | 0% | 0% | 0% | 0% | 0% | 0% | 0% | 28% | 10% | 0%
Cc1ccccc1-c1cc(-c2c[nH]nc2-c2ccccn2)ccn1 [GW680061] | 31% | 0% | 9% | 0% | 0% | 0% | 2% | 0% | 0% | 0%
COc1ccc(CSc2nnc(-c3ccc4ncsc4c3)o2)cc1C(F)(F)F | 0% | 0% | 0% | 0% | 0% | 0% | 23% | 0% | 0% | 0%
O=C(Nc1n[nH]c2nc(-c3ccco3)c(Br)cc12)C1CCN(Cc2ccccc2)C1.O=C(O)[C@H](O)[C@@H](O)C(=O)O (stereo not shown) [SB-742034] | 15% | 0% | 0% | 27% | 25% | 8% | 20% | 9% | 0% | 0%
CNC(=O)c1ccc(C)c(-n2c(C)cc(OCc3ccc(F)cc3F)c(Br)c2=O)c1 | 0% | 0% | 0% | 100% | 0% | 0% | 0% | 19% | 0% | 8%
COC(=O)c1cccc(NC(=O)NC2CCN(c3ccnc(Nc4ccc(OC)cc4)n3)C2)c1 (stereo not shown) [GSK1379746] | 0% | 7% | 3% | 2% | 4% | 0% | 0% | 0% | 24% | 0%
Cc1c(Cn2c3ccccc3n3c(=O)cc(N4CCOCC4)nc23)cccc1C(F)(F)F [GSK2306394] | 0% | 0% | 0% | 6% | 0% | 0% | 2% | 0% | 0% | 0%
COC(=O)C(Cc1ccccc1)NC(=O)NC1CCN(c2ccnc(Nc3ccc(F)cc3)n2)C1 (stereo not shown) [GSK1379714] | 2% | 0% | 0% | 0% | 5% | 0% | 0% | 15% | 22% | 0%
CC(=O)c1c(C)c2cnc(Nc3ccn(C)n3)nc2n(C2CCCC2)c1=O | 8% | 0% | 0% | 0% | 0% | 0% | 21% | 0% | 0% | 5%
Fc1ccc(-c2nn3cccc(F)c3c2-c2ccncc2)cc1 [GW475620] | 27% | 16% | 0% | 0% | 0% | 2% | 31% | 18% | 23% | 34%
COc1ccc2cc(-c3nc(-c4ccccc4C(C)C)[nH]c3-c3ccncc3)ccc2c1 [SB-660566] | 0% | 0% | 5% | 22% | 6% | 0% | 0% | 0% | 4% | 1%
CN1c2ccc(-c3ccc(C(N)=O)cc3)cc2-c2[nH]ncc2S1(=O)=O | 53% | 3% | 0% | 0% | 0% | 19% | 26% | 3% | 0% | 3%
